Results filed as inconclusive are left out. The source made the active and inactive calls. The call rests on the fitted dose curve; in most records, active means well fitted cell-killing curve with a large enough effect; inconclusive means small, poorly fitted or top-dose-only effect; inactive means flat fitted curve, though single readings scatter. Peptide text beside a SMILES is read from it.
Experiment: Cell Viability - LYMP2-022 (AID 987); further: nearly all actives have a fitted effect of over 55% in size;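 on viability change, negative = cytotoxic: 0% = DMSO alone and full effect = tetraoctylammonium bromide at 92 µM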
Conditions: LYMP2-022 lymphoblastoid cell viability; series mostly up to 92.2 µM; viability change, negative = cytotoxic: at the top concentration
Excerpt: NIH Chemical Genomics Center [NCGC]
NIH Molecular Libraries Screening Centers Network [MLSCN]
National Institutes of Environmental Health Sciences [NIEHS]
National Toxicology Program [NTP]
We have developed a 1536-well cell-based assay for quantitative high throughput screening (qHTS) against a number of cell lines to determine in vitro cytotoxicity of small molecules. This particular assay uses a human lymphoblastoid cell line (LYMP2-022) purchased from Coriell Institute for Medical Research.
NCGC Assay Protocol Summary:
The CellTiter-Glo luminescent cell viability assay (Promega) is a homogeneous method to measure the number of viable cells in culture. The end point readout of this assay is based on quantitation of intracellular ATP, an indicator of metabolic activity, using the luciferase reaction. Luciferase catalyzes the oxidation of beetle Luciferin to oxyluciferin and light in the presence of ATP. The luminescent signal is proportional to amount of ATP present.
Using the CellTiter-Glo luminescent cell viability assay, the amount of cellular ATP was measured in the lymphoblastoid cell line with complete culture medium following compound treatment for 24 hours. The assay was performed in opaque white Kalypsys 1536-well plates. In the screen, tetraoctylammonium bromide was used as positive control. Library compounds were measured for their ability to cause acute toxicity in the cell line, as reflected by a decrease in intracellular ATP levels, in a concentration-dependent manner. […] AC50 values were determined from concentration-response data modeled with the standard Hill equation.
qHTS protocol for CellTiter Glo lymphoblastoid cellular assay
[Step] [Parameter] [Value] [Description]
1. Reagent; 5 uL; 2500 lymphoblastoid cells/well
2. Time; 5 hr; 37 C incubation
4. Controls; 23 nL; Tetraoctylammonium bromide 6.4pM to 92 uM
5. Time; 24 hr; 37 C incubation
6. Reagent; 5 uL; CellTiter Glo reagent
7. Time; 30 min; Room Temperature
8. Detection; Luminescence; Viewlux plate reader
Keywords: cell viability, cytotoxicity, lymphoblastoid cell line, luminescence, NTPHTS, NTPHTS_NCGC, NIEHS, DSSTox, MLSMR, MLSCN, NIH Roadmap, qHTS, NCGC
Potency means the concentration at half of the fitted maximal effect.

| Structure (SMILES) | viability change, negative = cytotoxic | Potency |
| --- | --- | --- |
| CCCCC(CC)COC(=O)C(C#N)=C(c1ccccc1)c1ccccc1 (stereo not drawn) | -11.3% (inactive) | – |
| c1ccc2[nH]c(-c3cscn3)nc2c1 | -9.06% (inactive) | – |
| Cc1cc(O)c2c(c1)C(=O)c1cc(O)cc(O)c1C2=O | -23.6% (inactive) | – |
| Nc1ccc(S(N)(=O)=O)cc1 | -8.99% (inactive) | – |
| CN(C)c1ccc2nc3ccc(=[N+](C)C)cc-3sc2c1 | – | 6.31 µM (active) |
| CCc1nc(N)nc(N)c1-c1ccc(Cl)cc1 | -25.7% (inactive) | – |
| CC(=O)Nc1ccc(O)cc1 | -9.51% (inactive) | – |
| COC(=O)[C@H](Cc1ccccc1)NC(=O)[C@@H](N)CC(=O)O (H-Asp-Phe-OMe) | 2.62% (inactive) | – |
| CCCc1cc(=O)[nH]c(=S)[nH]1 | -15.3% (inactive) | – |
| COc1c2occc2cc2ccc(=O)oc12 | -5.89% (inactive) | – |
| Cc1ccc(C)c(OCCCC(C)(C)C(=O)O)c1 | -0.453% (inactive) | – |
| CS(=O)(=O)OCCCCOS(C)(=O)=O | – | inactive |
| NS(=O)(=O)c1cc(C(=O)O)c(NCc2ccco2)cc1Cl | -4.57% (inactive) | – |
